Data: PubChem BioAssay (Tox21)
Results filed as inconclusive are left out. Active and inactive are the calls of the source. Unless noted, the call rests on the fitted dose curve.

Legend:
[1] = Nuclear factor erythroid 2-related factor 2/antioxidant responsive element (Nrf2/ARE) small molecule agonists: luciferase reporter gene qHTS assay in human keratinocytes (AID 1919969); further: nearly all actives have a fitted effect of over 35% in size
[2] = biological target: Gonadotropin-releasing hormone receptor (Homo sapiens) (UniProt P30968); assay: Human gonadotropin-releasing hormone receptor (GnRHR) small molecule agonists, calcium flux assay in GnRHR-HEK293 cells (AID 1920063); further: nearly all actives have a fitted effect of over 35% in size
Outline: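 We seeded human GnRHR-expressing HEK293 cells for 18 hours, loaded them with calcium dye for an hour at 37 C, added test compounds, and recorded fluorescence intensity kinetically for three minutes.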

[3] = biological target: KiSS-1 receptor (Homo sapiens) (UniProt Q969F8); assay: Human kisspeptin (KISS1R) small molecule agonists, calcium flux assay in KISS1R-HEK293 cells (AID 1920064; active means well fitted activation curve with a large enough effect in the repeat runs)
Outline: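 Kinetic calcium assay, 1 s sampling over 3 min at Ex/Em 480/540, in HEK293 cells engineered with human KISS1R; compounds delivered in DMSO after 1 h dye loading.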

[4] = G protein-coupled receptor (GPCR) small molecule agonists, calcium flux assay: HEK293 wild type cell line counter screen (AID 1920065)
Outline: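 Calcium-sensitive dye, loaded 1 h at 37 C into cells cultured 18 h, reports compound-evoked calcium release as fluorescence (Ex/Em 480/540), measured over 3 min. Agonist mode; 15-point titrations, triplicate.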

[5] = p53 small molecule agonists, cell-based qHTS assay with human liver microsomes (AID 1963577);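 further: p53 response element beta-lactamase reporter cells with liver microsomes plus NADPH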
Outline: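 p53RE-bla cells; 5 h settle, 37 C/5% CO2; cpd + HLM 0.5 mg/mL + NADPH 0.5 mg/mL (final); 16 h 37 C; LiveBLAzer 2 h RT dark; fluorescence readout.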

[6] = p53 small molecule agonists, cell-based qHTS assay with rat liver microsomes (AID 1963578)
Outline: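 Rat liver microsome activation: microsomes 0.5 mg/mL, NADPH 0.5 mg/mL final; p53RE-bla cells, 16 h 37 C; LiveBLAzer readout, 2 h RT dark.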

[7] = p53 small molecule agonists, cell-based qHTS assay with human liver microsomes: qHTS cell viability counter screen (AID 1963579); further: nearly all actives have a fitted effect of over 45% in size
Outline: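 Luminescent CellTiter-Glo read-out, 30 min at room temperature, gauged cytotoxicity in p53RE-bla cells exposed 16 h at 37 C to DMSO-dissolved compounds with metabolic activation by human liver microsomes and NADPH, each 0.5 mg/mL final.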

[8] = p53 small molecule agonists, cell-based qHTS assay with rat liver microsomes: qHTS cell viability counter screen (AID 1963580); further: nearly all actives have a fitted effect of over 45% in size
Outline: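 HCT-116 p53RE-bla, 4,000 cells/well, 5 h pre-incubation; cpd + rat liver microsomes 0.5 mg/mL + NADPH 0.5 mg/mL (final); 16 h, 37 C; CellTiter-Glo, 30 min RT; luminescence.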

[9] = p53 small molecule agonists, cell-based qHTS assay: qHTS cell viability counter screen (AID 1963581); further: nearly all actives have a fitted effect of over 45% in size
Outline: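 Following 5 h attachment, HCT-116 p53RE-bla cells took up compound for 16 h at 37 C; the reporter was read with B/G FRET substrate (2 h RT), and viability then via CellTiter-Glo ATP luminescence.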

[10] = p53 small molecule agonists, cell-based qHTS assay (AID 1963582; active means well fitted activation curve with a large enough effect in the signal ratio in the repeat runs, not every such curve was filed as active; the % refers to the signal ratio)
Outline: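 In this cell-based concentration-response screen, a p53 response element drives beta-lactamase; cells received DMSO-borne compounds after 5 h culture and were incubated a further 16 h before FRET substrate development.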

[11] = biological target: 5-hydroxytryptamine receptor 2A (Homo sapiens) (UniProt P28223); assay: 5-hydroxytryptamine receptor 2A (HTR2A) small molecule antagonists, cell-based qHTS assay (AID 1963586); further: nearly all actives have a fitted effect of over 45% in size
Outline: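 Antagonist-mode intracellular calcium assay: DOI (4 nM) added after 5 min compound pre-incubation at room temperature to dye-loaded HTR2A-CHO cells. Fluorescence followed for 3 min, sampled every second.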

[12] = biological target: 5-hydroxytryptamine receptor 2A (Homo sapiens) (UniProt P28223); assay: 5-hydroxytryptamine receptor 2A (HTR2A) small molecule agonists, cell-based qHTS assay (AID 1963587); further: nearly all actives have a fitted effect of over 30% in size
Outline: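 Kinetic calcium-flux fluorescence (2 min, 1 sec intervals) after compound addition in agonist mode. HTR2A-CHO cells were cultured 18 h, then dye-loaded 1 h at 37 C.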

[13] = biological target: Muscarinic acetylcholine receptor M1 (Homo sapiens) (UniProt P11229); assay: Cholinergic receptor muscarinic 1 (CHRM1) small molecule antagonists, cell-based qHTS assay (AID 1963588); further: nearly all actives have a fitted effect of over 40% in size
Outline: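 CHRM1-CHO calcium-flux assay, antagonist mode. Cells were seeded 18 h, dye-loaded 1 h at 37 C and given compound for 5 min at RT, then acetylcholine was added at 50nM. FDSS fluorescence was read 3 min; 15 concentrations, three runs.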

[14] = biological target: Muscarinic acetylcholine receptor M1 (Homo sapiens) (UniProt P11229); assay: Cholinergic receptor muscarinic 1 (CHRM1) small molecule agonists, cell-based qHTS assay (AID 1963589); further: nearly all actives have a fitted effect of over 35% in size
Outline: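 Measures agonist-induced intracellular calcium rise. Stable human CHRM1 CHO line, 1 h dye load at 37 C, compounds from DMSO, kinetic fluorescence read.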

[15] = biological target: Beta-2 adrenergic receptor (Homo sapiens) (UniProt P07550); assay: Adrenergic beta2 receptor (ADRB2) small molecule antagonists, cell-based qHTS assay (AID 1963592); further: series mostly up to about 92 µM; nearly all actives have a fitted effect of over 50% in size
Outline: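 Cells (CHO, stable ADRB2 overexpression) incubated 18-20hr at 37C; compounds added from DMSO; agonist mix (1nM isoproterenol, 100uM IBMX, 25uM Ro-20-1724) added; 0.5hr RT; d2-cAMP and anti-cAMP-cryptate added; 1hr RT; 665/615 nm read.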

[16] = biological target: Beta-2 adrenergic receptor (Homo sapiens) (UniProt P07550); assay: Adrenergic beta2 receptor (ADRB2) small molecule agonists, cell-based qHTS assay (AID 1963593);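 further: CHO cells stably overexpressing human ADRB2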
Outline: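 CHO cells stably over-expressing ADRB2 were plated overnight at 37C, then dosed with compounds plus a stimulation mix containing 100uM IBMX and 25uM Ro-20-1724 for 0.5hr at room temperature. cAMP was measured by HTRF competition, 1hr.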

[17] = biological target: D(2) dopamine receptor (Homo sapiens) (UniProt P14416); assay: Dopamine D2 receptor (DRD2) small molecule agonists, cell-based qHTS assay (AID 1963594); further: nearly all actives have a fitted effect of over 35% in size
Outline: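 cAMP accumulation in DRD2-HEK293 cells measured by HTRF after 1 h detection; compounds added 10 min before NKH477 (200nM […]) forskolin-analogue stimulation, 30 min at room temperature, with Ro20-1724 present at 0.1 mM final.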

[18] = biological target: D(2) dopamine receptor (Homo sapiens) (UniProt P14416); assay: Dopamine D2 receptor (DRD2) small molecule antagonists, cell-based qHTS assay (AID 1963595; active means well fitted inhibition curve with a large enough effect in the signal ratio in the repeat runs, with a control signal flat; the % refers to the signal ratio)
Outline: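 HEK293 cells stably expressing DRD2 were preincubated with 0.1 mM Ro20-1724, then with compound for 10 min at room temperature. Cells were stimulated with 200 nM NKH477 plus 12 nM quinpirole for 30 min, and cAMP was read by HTRF.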

[19] = cAMP Responsive Elements (CRE) small molecule agonists, cell-based qHTS assay (AID 1963590)
Outline: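 A CRE-responsive beta-lactamase reporter in HEK 293T cells was used. Treatment ran 3 h at 37 C; detection used LiveBLAzer B/G FRET substrate for 2 h at room temperature.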

[20] = cAMP Responsive Elements (CRE) small molecule antagonists, cell-based qHTS assay (AID 1963591; active means well fitted inhibition curve with a large enough effect in the signal ratio in the repeat runs, not every such curve was filed as active; the % refers to the signal ratio)
Outline: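 HEK293T cells carrying a CRE-driven beta-lactamase reporter receive compound and NKH477 (0.25 uM final) for 3 h. Fluorescence from LiveBLAzer B/G FRET substrate is read after 2 h at room temperature.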
On the % scale 0 is the no-effect control and ±100 the full control effect.

Chain of Beta-2 adrenergic receptor (Homo sapiens) (P07550 whole entry, looked up): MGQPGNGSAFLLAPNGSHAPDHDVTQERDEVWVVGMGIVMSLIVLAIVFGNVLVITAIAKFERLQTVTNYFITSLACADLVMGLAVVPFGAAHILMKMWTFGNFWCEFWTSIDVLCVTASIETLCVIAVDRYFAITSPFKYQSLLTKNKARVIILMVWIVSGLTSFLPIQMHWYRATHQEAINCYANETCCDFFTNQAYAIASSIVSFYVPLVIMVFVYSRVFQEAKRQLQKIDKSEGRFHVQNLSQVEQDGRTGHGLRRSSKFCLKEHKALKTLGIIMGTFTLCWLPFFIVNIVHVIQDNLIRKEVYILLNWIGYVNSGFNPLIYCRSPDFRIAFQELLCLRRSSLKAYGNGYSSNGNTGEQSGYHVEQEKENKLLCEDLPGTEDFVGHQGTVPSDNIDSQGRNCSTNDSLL
Chain of 5-hydroxytryptamine receptor 2A (Homo sapiens) (P28223 whole entry, looked up): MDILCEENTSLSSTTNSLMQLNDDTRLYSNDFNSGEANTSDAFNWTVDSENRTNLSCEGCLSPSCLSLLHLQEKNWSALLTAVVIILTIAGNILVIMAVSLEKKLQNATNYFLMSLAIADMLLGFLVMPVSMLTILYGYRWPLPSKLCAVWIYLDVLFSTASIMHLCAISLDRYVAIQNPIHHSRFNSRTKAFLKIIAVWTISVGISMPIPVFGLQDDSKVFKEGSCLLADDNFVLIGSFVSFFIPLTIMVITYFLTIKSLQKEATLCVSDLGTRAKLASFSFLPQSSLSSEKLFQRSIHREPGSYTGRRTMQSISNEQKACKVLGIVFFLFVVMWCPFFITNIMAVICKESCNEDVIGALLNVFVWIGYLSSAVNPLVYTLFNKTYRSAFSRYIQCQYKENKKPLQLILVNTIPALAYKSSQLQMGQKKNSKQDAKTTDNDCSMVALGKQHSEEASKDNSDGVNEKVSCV
Chain of D(2) dopamine receptor (Homo sapiens) (P14416 whole entry, looked up): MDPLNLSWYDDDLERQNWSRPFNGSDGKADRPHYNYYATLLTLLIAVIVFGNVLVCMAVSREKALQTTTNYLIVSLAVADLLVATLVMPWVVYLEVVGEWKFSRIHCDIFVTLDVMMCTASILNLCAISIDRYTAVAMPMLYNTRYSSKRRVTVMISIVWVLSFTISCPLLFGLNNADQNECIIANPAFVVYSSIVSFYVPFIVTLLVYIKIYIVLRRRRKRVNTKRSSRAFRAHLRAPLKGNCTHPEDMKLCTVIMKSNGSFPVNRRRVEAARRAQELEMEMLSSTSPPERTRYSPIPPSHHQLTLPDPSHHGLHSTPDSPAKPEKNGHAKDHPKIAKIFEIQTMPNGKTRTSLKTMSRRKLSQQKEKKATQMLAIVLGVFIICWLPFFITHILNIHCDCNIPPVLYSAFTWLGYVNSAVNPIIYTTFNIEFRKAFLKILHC
Chain of Muscarinic acetylcholine receptor M1 (Homo sapiens) (P11229 whole entry, looked up): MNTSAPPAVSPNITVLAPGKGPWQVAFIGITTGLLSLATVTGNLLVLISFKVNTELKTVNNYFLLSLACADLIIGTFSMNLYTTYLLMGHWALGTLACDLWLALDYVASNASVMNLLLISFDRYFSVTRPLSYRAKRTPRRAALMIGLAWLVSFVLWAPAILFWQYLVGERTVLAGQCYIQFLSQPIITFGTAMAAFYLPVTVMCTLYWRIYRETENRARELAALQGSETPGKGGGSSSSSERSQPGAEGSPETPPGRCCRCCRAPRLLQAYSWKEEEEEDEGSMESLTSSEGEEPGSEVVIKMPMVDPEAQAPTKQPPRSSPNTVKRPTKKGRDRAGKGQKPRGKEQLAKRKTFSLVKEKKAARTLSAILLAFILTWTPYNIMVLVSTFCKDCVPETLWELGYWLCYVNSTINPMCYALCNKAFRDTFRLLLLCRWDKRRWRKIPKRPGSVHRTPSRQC
Chain of KiSS-1 receptor (Homo sapiens) (Q969F8 whole entry, looked up): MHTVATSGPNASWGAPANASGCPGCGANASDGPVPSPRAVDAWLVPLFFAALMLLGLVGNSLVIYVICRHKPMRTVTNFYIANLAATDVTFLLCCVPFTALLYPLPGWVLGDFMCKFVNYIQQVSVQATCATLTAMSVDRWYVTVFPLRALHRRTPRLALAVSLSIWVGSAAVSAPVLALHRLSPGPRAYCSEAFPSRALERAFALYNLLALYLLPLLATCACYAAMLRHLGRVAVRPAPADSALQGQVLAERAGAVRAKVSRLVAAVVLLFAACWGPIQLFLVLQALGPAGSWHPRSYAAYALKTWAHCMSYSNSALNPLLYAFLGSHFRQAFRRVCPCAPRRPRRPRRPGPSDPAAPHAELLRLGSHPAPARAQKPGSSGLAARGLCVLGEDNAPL
Chain of Gonadotropin-releasing hormone receptor (Homo sapiens) (P30968 whole entry, looked up): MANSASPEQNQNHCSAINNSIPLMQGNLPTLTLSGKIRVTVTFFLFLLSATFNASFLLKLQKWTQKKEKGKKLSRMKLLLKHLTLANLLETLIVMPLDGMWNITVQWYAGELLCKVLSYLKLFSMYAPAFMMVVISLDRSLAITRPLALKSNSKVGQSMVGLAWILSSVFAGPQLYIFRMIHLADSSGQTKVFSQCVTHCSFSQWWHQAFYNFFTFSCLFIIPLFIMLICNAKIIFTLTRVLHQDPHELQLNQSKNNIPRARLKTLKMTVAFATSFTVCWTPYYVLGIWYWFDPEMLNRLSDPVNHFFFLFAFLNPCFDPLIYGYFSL

O=C(OCCCCCOC(=O)c1ccccc1)c1ccccc1
inactive: Potency [1] | Potency [2] | outcome [3] | outcome [4] | Potency [5] | Potency [6] | Potency [7] | Potency [8] | Potency [9] | Potency [10] | Potency [11] | Potency [12] | Potency [13] | Potency [14] | Potency [15] | Potency [16] | Potency [17] | Potency [18]

CCC(CO)(CO)COCC(CC)(CO)CO
inactive: Potency [1] | Potency [2] | outcome [3] | outcome [4] | Potency [5] | Potency [6] | Potency [7] | Potency [8] | Potency [9] | Potency [10] | Potency [11] | Potency [12] | Potency [13] | Potency [14] | Potency [19] | Potency [20] | Potency [15] | Potency [17] | Potency [18]

Oc1cccc2cc3cccc(O)c3c(O)c12
inactive: Potency [1] | Potency [2] | outcome [3] | outcome [4] | Potency [5] | Potency [6] | Potency [7] | Potency [8] | Potency [9] | Potency [10] | Potency [11] | Potency [13] | Potency [14] | Potency [15] | Potency [17] | Potency [18]

CCCCc1ccc(N)cc1
inactive: Potency [1] | Potency [2] | outcome [3] | outcome [4] | Potency [5] | Potency [6] | Potency [7] | Potency [8] | Potency [9] | Potency [11] | Potency [12] | Potency [13] | Potency [14] | Potency [19] | Potency [20] | Potency [15] | Potency [17] | Potency [18]

CC(N)C12CC3CC(CC(C3)C1)C2 (stereo not drawn)
inactive: Potency [1] | Potency [2] | outcome [3] | outcome [4] | Potency [5] | Potency [6] | Potency [7] | Potency [8] | Potency [9] | Potency [10] | Potency [19] | Potency [20] | Potency [15] | Potency [16] | Potency [17] | Potency [18]

O=C1CCCN1CCO
inactive: Potency [1] | Potency [2] | outcome [3] | outcome [4] | Potency [5] | Potency [6] | Potency [7] | Potency [8] | Potency [9] | Potency [11] | Potency [12] | Potency [13] | Potency [14] | Potency [15] | Potency [16] | Potency [17] | Potency [18]

CC(C)(C)NC[C@H](O)COc1cccc2c1CCCC2=O
inactive: Potency [1] | Potency [2] | outcome [3] | outcome [4] | Potency [5] | Potency [6] | Potency [7] | Potency [8] | Potency [9] | Potency [10] | Potency [19] | Potency [20] | Potency [17] | Potency [18]

Cc1nccn1CC1CCc2c(c3ccccc3n2C)C1=O (stereo not drawn)
inactive: Potency [1] | Potency [2] | outcome [3] | outcome [4] | Potency [5] | Potency [6] | Potency [7] | Potency [8] | Potency [9] | Potency [10] | Potency [19] | Potency [20] | Potency [15] | Potency [16] | Potency [17]

CCOC(=O)C1=C(C)NC(C)=C(C(=O)OC)C1c1cccc([N+](=O)[O-])c1 (stereo not drawn)
inactive: Potency [1] | Potency [2] | outcome [3] | outcome [4] | Potency [5] | Potency [6] | Potency [7] | Potency [8] | Potency [9] | Potency [10] | Potency [19] | Potency [20] | Potency [15] | Potency [17] | Potency [18]

CCC(=O)CC(C)CC (stereo not drawn)
inactive: activity, positive = activation [1] -3.45% [at 0.349 µM] | activity change [2] -1.45% [at 0.217 µM, stronger effect = higher value] | activation [3] -1.52% [at 0.29 µM] | activation [4] -0.478% [at 0.217 µM] | activation [5] -0.0354% [at 0.249 µM] | activation [6] -2.6% [at 0.249 µM] | activity change, negative = cytotoxicity [7] -9.86% [at 0.249 µM] | activity change, negative = cytotoxicity [8] 1.72% [at 0.249 µM] | activity change, negative = cytotoxicity [9] 22.9% [at 0.249 µM] | activation [10] 5.1% [at 0.249 µM] | activity, negative = inhibition [11] 14.6% [at 0.233 µM] | activation [12] 6.03% [at 0.292 µM] | activity, negative = inhibition [13] -17.2% [at 0.232 µM] | activation [14] 0.0292% [at 0.29 µM] | activation [19] 0.0521% [at 0.349 µM] | activity change, negative = inhibition [20] 1.08% [at 0.349 µM] | activity change, negative = inhibition [15] 7.63% [at 0.349 µM] | activation [17] -3.53% [at 0.349 µM] | activity change, negative = inhibition [18] 8.77% [at 0.348 µM]

CO[C@@H]1[C@@H](OC(N)=O)[C@@H](O)[C@H](Oc2ccc3c(O)c(NC(=O)c4ccc(O)c(CC=C(C)C)c4)c(=O)oc3c2C)OC1(C)C
inactive: Potency [1] | Potency [2] | outcome [3] | outcome [4] | Potency [5] | Potency [6] | Potency [7] | Potency [8] | Potency [9] | Potency [10] | Potency [11] | Potency [12] | Potency [13] | Potency [14] | Potency [19] | Potency [20] | Potency [15] | Potency [17] | Potency [18]

C=C[Si](C)(C)Cl
inactive: activity, positive = activation [1] -0.9% [at 8.39 µM] | activity change [2] -0.471% [at 5.22 µM, stronger effect = higher value] | activation [3] -1.18% [at 6.97 µM] | activation [4] 0.126% [at 5.23 µM] | activation [5] -12.4% [at 5.99 µM] | activation [6] 0.959% [at 5.99 µM] | activity change, negative = cytotoxicity [7] -13% [at 5.99 µM] | activity change, negative = cytotoxicity [8] 8.84% [at 5.99 µM] | activity change, negative = cytotoxicity [9] -0.14% [at 5.99 µM] | activation [10] 0.341% [at 5.99 µM] | activity, negative = inhibition [11] -2.68% [at 5.62 µM] | activation [12] -0.8% [at 7.02 µM] | activation [14] 0.156% [at 6.97 µM] | activation [19] 0.4% [at 8.39 µM] | activity change, negative = inhibition [20] -10% [at 8.39 µM] | activity change, negative = inhibition [15] 2.31% [at 8.39 µM] | activation [17] 0.612% [at 8.39 µM] | activity change, negative = inhibition [18] 6.57% [at 8.38 µM]

BrCCCCCBr
inactive: Potency [1] | Potency [2] | outcome [3] | outcome [4] | Potency [5] | Potency [6] | Potency [7] | Potency [8] | Potency [9] | Potency [10] | Potency [11] | Potency [12] | Potency [13] | Potency [14] | Potency [19] | Potency [20] | Potency [15] | Potency [17] | Potency [18]
